{"source": "ChEMBL document CHEMBL3988442", "about": "“University of Dundee, Small-Polar-MMV Screening Library” (2021)", "note": "The whole screen tested about 48,000 compounds, of which about 13,000 (27%) showed an effect of 50% or more. The list shows a part of the results.", "data": [{"tested_on": "Wolbachia pipientis", "assay": "Anti-Wolbachia Cell-Based Screen", "assay_type": "functional", "parameters": "scale not given: in the data most compounds retested in dose-response had high values", "conditions": "5 µM", "units": {"Percent Effect": "%"}, "values": [{"smiles": "COc1ccccc1OCCCc1cc(C#N)ccn1", "Percent Effect": -8.074}, {"smiles": "COc1cccc2ccc(CN3CCN(c4cccnc4)CC3)nc12", "Percent Effect": 1.116}, {"smiles": "Cc1ncc(CC(=O)N2CCC3(CCC(=O)N(CCO)C3)CC2)c(=O)[nH]1", "Percent Effect": 13.05}, {"smiles": "CCc1cnc(C)nc1NCCc1nc(N)cc(O)n1", "Percent Effect": 1.724}, {"smiles": "CC(C)(C)OC(=O)N[C@H]1CCN(c2cncc(Br)c2)C1", "Percent Effect": 4.915}, {"smiles": "CN(C)C1CN(C(=O)Nc2cccc(OC(F)F)c2)C1", "Percent Effect": -11.25}, {"smiles": "Cl.O=C(NCCn1nc(C2CCNC2)c2cccnc21)C1CCC1", "note": "(stereo unspecified)", "Percent Effect": 119.3}, {"smiles": "Cc1cc(C)c2c(c1)C(NCc1nnc3n1CCC3)CCCO2", "note": "(stereo unspecified)", "Percent Effect": -14.27}, {"smiles": "CC(=O)Nc1ccc(Oc2ccc3c(c2)OCO3)nc1", "Percent Effect": 99.6}, {"smiles": "Cc1cc(C(=O)N2CCC(c3nccn3Cc3ccncc3)CC2)no1", "Percent Effect": -16.29}, {"smiles": "O=C(O)C(F)(F)F.O=C(c1ccc2ccccc2n1)N1CCC2(CCN2c2ncccn2)C1", "note": "(stereo unspecified)", "Percent Effect": 82.49}, {"smiles": "O=C(COCC1CC1)N1CCCC(n2cccn2)C1", "note": "(stereo unspecified)", "Percent Effect": 4.687}, {"smiles": "COc1ccc2cc(C3CN(C(=O)C4CCOCC4)CCO3)ccc2c1", "note": "(stereo unspecified)", "Percent Effect": -17.44}, {"smiles": "N#Cc1ccnc(N2CCN(CC(O)c3c(F)cccc3F)CC2)c1", "note": "(stereo unspecified)", "Percent Effect": -15.75}, {"smiles": "O=C(c1ccccn1)N1CCC(Oc2cccnc2)CC1", "Percent Effect": -15.11}, {"smiles": "COc1c(CNC2CCCc3ccccc32)c(C(C)C)nn1C", "note": "(stereo unspecified)", "Percent Effect": -2.774}, {"smiles": "Cc1n[nH]c(C)c1C1COCCN1C(=O)c1cc(Cl)c[nH]1", "note": "(stereo unspecified)", "Percent Effect": -20.41}, {"smiles": "Cc1ccc(C(=O)N2C[C@H](NS(C)(=O)=O)[C@@H](C(C)C)C2)cc1F", "Percent Effect": 7.707}, {"smiles": "CC(C)CN1CCC(C(=O)NCCNC(=O)c2ccccc2)CC1", "Percent Effect": 10.43}, {"smiles": "Cc1ncsc1CNc1cccc(OCCN2CCCC2)c1", "Percent Effect": 8.667}, {"smiles": "Cc1ccccc1C(=O)N1CCC2(CCCN2CCN(C)C)CC1.O=C(O)C(F)(F)F.O=C(O)C(F)(F)F", "Percent Effect": 100.3}, {"smiles": "Cc1cccc2cc(CN3CCC(N4CCOCC4)CC3)c(=O)[nH]c12", "Percent Effect": -9.486}, {"smiles": "N#Cc1c[nH]c(C(=O)N(Cc2ccc(O)cc2)CC2CC2)c1", "Percent Effect": -16.08}, {"smiles": "Cc1nn(C(C)C)c(C)c1S(=O)(=O)Nc1ccc(C(=O)O)cc1", "Percent Effect": -3.585}, {"smiles": "CCC(=O)NCC(=O)Nc1c(C)cnn1Cc1cc(F)ccc1F", "Percent Effect": -6.238}, {"smiles": "CN1CCN([C@@H]2CCN(C3CCOCC3)[C@H]2Cc2cnn(C)c2)CC1.O=C(O)C(F)(F)F.O=C(O)C(F)(F)F.O=C(O)C(F)(F)F", "Percent Effect": -4.702}, {"smiles": "Cc1ccnn1C(C)C(=O)Nc1cc(-c2ccncc2)[nH]n1", "note": "(stereo unspecified)", "Percent Effect": 16.43}, {"smiles": "COC(=O)c1ccc(NC(C)c2ccc3c(c2)CCC(=O)N3)nn1", "note": "(stereo unspecified)", "Percent Effect": 54.02}, {"smiles": "CN(CCc1cnn(C)c1)C(=O)C1COc2ccccc2C1", "note": "(stereo unspecified)", "Percent Effect": 12.32}, {"smiles": "COc1ccc(C[C@H]2CN(c3cc(OC)ncn3)CC[C@@H]2OC)cc1.O=C(O)C(F)(F)F", "Percent Effect": -9.694}, {"smiles": "CN1CC(C(=O)NC(C)(C)CNC(=O)OC(C)(C)C)CC1=O", "note": "(stereo unspecified)", "Percent Effect": -3.275}, {"smiles": "CCS(=O)(=O)N1CC[C@@H]2[C@@H](CCC(=O)N2CCc2ccccc2)C1", "Percent Effect": -12.22}, {"smiles": "N#CCCn1nc(C(F)(F)F)c2c1CCC2", "Percent Effect": 109.3}, {"smiles": "Cn1c(CN2CCC(O)CC2)nnc1C1CCCN(c2ccncc2)C1", "note": "(stereo unspecified)", "Percent Effect": -3.015}, {"smiles": "Cc1nc(CN2CCCN(CC(=O)Nc3cccnc3)CC2)no1", "Percent Effect": -4.253}, {"smiles": "Cc1ccc(C(=O)NCC(O)c2ccc(Cl)s2)c(=O)[nH]1", "note": "(stereo unspecified)", "Percent Effect": -29.35}, {"smiles": "NC(=O)c1cc2c(nc1N1C[C@H]3OC(=O)N(C4CCCC4)[C@H]3C1)CCC2", "Percent Effect": 94.23}, {"smiles": "C[C@H]1CC[C@H](C(=O)N2CCC(n3cc(C4(O)CCCC4)nn3)CC2)CC1", "Percent Effect": 3.706}, {"smiles": "O=C1N(CC2CC2)CCCC1(O)CN1CCc2[nH]ncc2C1", "note": "(stereo unspecified)", "Percent Effect": -6.967}, {"smiles": "Cc1nc(CO[C@H]2CN(C(=O)c3cnoc3C)[C@@H]3COC[C@H]23)cs1.O=C(O)C(F)(F)F", "Percent Effect": -46.26}, {"smiles": "Cl.N#Cc1ccc(NC(=O)C2CSCN2)cc1", "note": "(stereo unspecified)", "Percent Effect": 137.5}, {"smiles": "Cc1nc(C)c(C(=O)N2CCc3nnc(C4CCCN4C)n3CC2)s1", "note": "(stereo unspecified)", "Percent Effect": 98.46}, {"smiles": "O=S(=O)(c1ccccc1F)N1CCCCC1c1cc[nH]n1", "note": "(stereo unspecified)", "Percent Effect": 126.5}, {"smiles": "Cc1cccc(CN2CC3(CCN(C4CCOC4)CC3)OCC2=O)n1.O=C(O)C(F)(F)F.O=C(O)C(F)(F)F", "note": "(stereo unspecified)", "Percent Effect": 100.8}, {"smiles": "CCCS(=O)(=O)NCc1cccnc1Oc1ccc(C)c(F)c1F", "Percent Effect": -1.189}, {"smiles": "Cc1cccc(N(CCC(N)=O)C(=O)c2cnccn2)c1", "Percent Effect": -11.19}, {"smiles": "Cc1csc(C2CCCN(C(=O)c3cnn4ccc(C)nc34)C2)n1", "note": "(stereo unspecified)", "Percent Effect": -3.808}, {"smiles": "CN1CCC2(CCC1=O)CCN(C(=O)Cc1ccc(O)c(F)c1)CC2", "Percent Effect": 0.2124}, {"smiles": "COc1cc2nc3n(c(=O)c2cc1OC)CCN(C(=O)C1CCC1)CC3", "Percent Effect": 115.6}, {"smiles": "CCOCc1nn(C)c2c1CN(CCO)CC2", "Percent Effect": 105.8}, {"smiles": "COc1cccc(OC)c1C(=O)N1C[C@@H](CN(C)C)[C@@H](CO)C1", "Percent Effect": -5.352}]}]}
